Source: PubChem BioAssay (NCATS)
Inconclusive results are not listed. Activity calls are given as the source filed them. Calls follow the shape of the dose curve; as a rule, active = well fitted cell-killing curve with a large enough effect; inconclusive = small, poorly fitted or top-dose-only effect, or effect the other way; inactive = flat fitted curve, though single readings scatter. Where a SMILES comes first, the peptide text is derived from it. [ ]: non-standard residue; d: D form. PhLac = O=C(O)[CH](O)Cc1ccccc1; NMeV = CN[CH](C(=O)O)C(C)C

Experiments:
Test in all cases: Primary qHTS to identify gynecologic anti-cancer compounds using libraries of approved drugs and bioactive compounds (AID 1345084); also: nearly all actives have a fitted effect of over 55% in size
C33A = details: Gynecologic cancer cell panel viability, ATPlite luminescence, 48 h; series mostly up to 57.5 µM
Outline: (§1)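 Five-point cytotoxicity, 48 h drug exposure at 37 C, 5% CO2, on cells seeded 16 h beforehand. ATP content read by ATPlite luminescence.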

CAOV3 = details: Gynecologic cancer cell panel viability, ATPlite luminescence, 48 h; series mostly up to 57.5 µM
Outline: as §1

CASKI = details: Gynecologic cancer cell panel viability, ATPlite luminescence, 48 h; series mostly up to 57.5 µM
Outline: as §1

Es-2 = details: Gynecologic cancer cell panel viability, ATPlite luminescence, 48 h; series mostly up to 57.5 µM
Outline: as §1

HeLa = details: Gynecologic cancer cell panel viability, ATPlite luminescence, 48 h; series mostly up to 57.5 µM
Outline: as §1

Hek293T = details: Gynecologic cancer cell panel viability, ATPlite luminescence, 48 h, control line for the selectivity index; series mostly up to 57.5 µM
Outline: as §1

JEG-3 = details: Gynecologic cancer cell panel viability, ATPlite luminescence, 48 h; series mostly up to 57.5 µM
Outline: as §1
% is scaled to controls: 0 for no effect and ±100 for the full control effect.

CCOc1c2c(c(OCC)c3ccccc13)C(=O)N(c1ccc(CC(=O)NS(=O)(=O)c3ccccc3)cc1)C2
inactive: Potency (C33A) | Potency (CAOV3) | Potency (CASKI) | Potency (Es-2) | Potency (HeLa) | Potency (Hek293T) | Potency (JEG-3)

O=C1CC(c2ccc([N+](=O)[O-])cc2)=NN1c1ccccc1
inactive: Potency (C33A) | Potency (CAOV3) | Potency (CASKI) | Potency (Es-2) | Potency (HeLa) | Potency (Hek293T) | Potency (JEG-3)

C[C@@H]1O[C@@H](O[C@H]2[C@H](OC(=O)[C@]34CCC(C)(C)C[C@H]3C3=CCC5[C@@]6(C)C[C@H](O)[C@H](O[C@@H]7O[C@H](CO)[C@@H](O[C@@H]8O[C@H](CO)[C@@H](O)[C@H](O)[C@H]8O)[C@H](O)[C@H]7O)[C@@](C)(CO)C6[C@H](O)C[C@@]5(C)[C@]3(C)C[C@H]4O)OC[C@H](O)[C@@H]2O)[C@H](O)[C@H](O)[C@H]1O[C@@H]1OC[C@@H](O)[C@H](O[C@@H]2OC[C@](O)(CO)[C@H]2O)[C@H]1O (stereo partly specified)
inactive: activity change, negative = cytotoxicity (C33A) 12.9% [at 6.55 µM] | activity change, negative = cytotoxicity (CAOV3) 18.5% [at 6.55 µM] | activity change, negative = cytotoxicity (CASKI) 12.9% [at 6.55 µM] | activity change, negative = cytotoxicity (Es-2) 5.24% [at 6.55 µM] | activity change, negative = cytotoxicity (HeLa) 5.03% [at 6.55 µM] | activity change, negative = cytotoxicity (Hek293T) 1.73% [at 6.55 µM] | activity change, negative = cytotoxicity (JEG-3) 7.67% [at 6.55 µM]

C/C=C/C=C/C(CC(=O)O)Nc1ccc(C=O)cc1 (stereo unspecified)
inactive: Potency (C33A) | Potency (CAOV3) | Potency (CASKI) | Potency (Es-2) | Potency (HeLa) | Potency (Hek293T) | Potency (JEG-3)

COc1cc([C@H]2OC[C@]3(OC(C)=O)[C@@H](c4ccc(O[C@@H]5O[C@H](CO)[C@@H](O)[C@H](O)[C@H]5O)c(OC)c4)OC[C@H]23)ccc1O
inactive: Potency (C33A) | Potency (CAOV3) | Potency (CASKI) | Potency (Es-2) | Potency (HeLa) | Potency (Hek293T) | Potency (JEG-3)

COC(=O)C1=CO[C@@H](O[C@@H]2O[C@H](CO)[C@@H](O)[C@H](O)[C@H]2O)[C@@H]2[C@@H](C(=O)OC)[C@@H](O)C(O)[C@H]12 (stereo partly specified)
inactive: Potency (C33A) | Potency (CAOV3) | Potency (CASKI) | Potency (Es-2) | Potency (HeLa) | Potency (Hek293T) | Potency (JEG-3)

C[C@@H]1CC[C@]2(C)C3(C)CC[C@@]2(OC3=O)[C@@]12C[C@H](c1ccoc1)OC2=O
inactive: Potency (C33A) | Potency (CAOV3) | Potency (CASKI) | Potency (Es-2) | Potency (HeLa) | Potency (Hek293T) | Potency (JEG-3)

CC(=O)OC[C@@]12[C@@H](OC(C)=O)C[C@@H](C)[C@](C)([C@@H]3C[C@H]4C=CO[C@H]4O3)[C@H]1CCC[C@]21CO1
inactive: Potency (C33A) | Potency (CAOV3) | Potency (CASKI) | Potency (Es-2) | Potency (HeLa) | Potency (Hek293T) | Potency (JEG-3)

CC(C)c1ccc(CC(=O)N2CCC[C@@H](c3cccc(OC(C)(C)C(=O)O)c3)C2)cc1
inactive: Potency (C33A) | Potency (CAOV3) | Potency (CASKI) | Potency (Es-2) | Potency (HeLa) | Potency (Hek293T) | Potency (JEG-3)

C/C=C1/[C@H](O[C@@H]2O[C@H](CO)[C@@H](O)[C@H](O)[C@H]2O)OC=C(C(=O)OC)[C@H]1CC(=O)O[C@@H]1O[C@H](CO)[C@@H](O)[C@H](O)[C@H]1O
inactive: Potency (C33A) | Potency (CAOV3) | Potency (CASKI) | Potency (Es-2) | Potency (HeLa) | Potency (Hek293T) | Potency (JEG-3)

O=C(OCC12OC1C=CC(OC(=O)c1ccccc1)C2O)c1ccccc1 (stereo unspecified)
inactive: Potency (C33A) | Potency (CAOV3) | Potency (CASKI) | Potency (Es-2) | Potency (HeLa) | Potency (Hek293T) | Potency (JEG-3)

CNC(=O)[C@H]1O[C@@H](n2cnc3c(NCc4ccc(N)c(I)c4)ncnc32)[C@H](O)[C@@H]1O
inactive: activity change, negative = cytotoxicity (C33A) 17.6% [at 11.6 µM] | activity change, negative = cytotoxicity (CAOV3) -1.57% [at 11.6 µM] | activity change, negative = cytotoxicity (CASKI) 16.3% [at 11.6 µM] | activity change, negative = cytotoxicity (Es-2) 0.484% [at 11.6 µM] | activity change, negative = cytotoxicity (HeLa) 5.87% [at 11.6 µM] | activity change, negative = cytotoxicity (Hek293T) 0.59% [at 11.6 µM] | activity change, negative = cytotoxicity (JEG-3) 20.5% [at 11.6 µM]

CCN[C@@H]1C[C@H](N)[C@@H](O[C@H]2OC(CN)=CC[C@H]2N)[C@H](O)[C@H]1O[C@H]1OC[C@](C)(O)[C@H](NC)[C@H]1O
inactive: Potency (C33A) | Potency (CAOV3) | Potency (CASKI) | Potency (Es-2) | Potency (HeLa) | Potency (Hek293T) | Potency (JEG-3)

O=C(O)c1ccc(CCCc2ccc(OCCc3ccc(F)cc3)cc2)o1
inactive: Potency (C33A) | Potency (CAOV3) | Potency (CASKI) | Potency (Es-2) | Potency (HeLa) | Potency (Hek293T) | Potency (JEG-3)

N#Cc1ccnc(N2C(=O)CC[C@H]2C(=O)N(c2cncc(F)c2)[C@H](C(=O)NC2CC(F)(F)C2)c2ccccc2Cl)c1
inactive: Potency (C33A) | Potency (CAOV3) | Potency (CASKI) | Potency (Es-2) | Potency (HeLa) | Potency (Hek293T) | Potency (JEG-3)

COc1cc(C2Oc3c(OC)cc(/C=C/C(=O)OC[C@H]4O[C@@H](OC(C)(C)C(=O)O)[C@H](O)[C@@H](O)[C@@H]4O)cc3C2CO)ccc1O (stereo partly specified)
inactive: Potency (C33A) | Potency (CAOV3) | Potency (CASKI) | Potency (Es-2) | Potency (HeLa) | Potency (Hek293T) | Potency (JEG-3)

COC(=O)C1=CO[C@@H](O[C@@H]2O[C@H](CO[C@@H]3O[C@H](COC(=O)/C=C/c4ccc(O)cc4)[C@@H](O)[C@H](O)[C@H]3O)[C@@H](O)[C@H](O)[C@H]2O)[C@@H]2C(CO)=CC[C@H]12
inactive: Potency (C33A) | Potency (CAOV3) | Potency (CASKI) | Potency (Es-2) | Potency (HeLa) | Potency (Hek293T) | Potency (JEG-3)

CCC(C)/C=C(C)/C=C/C1=CC2=C(Cl)C(=O)C(C)(OC(C)=O)C(=O)C2=CN1CCCC(=O)O (stereo unspecified)
inactive: Potency (C33A) | Potency (CAOV3) | Potency (CASKI) | Potency (Es-2) | Potency (HeLa) | Potency (Hek293T) | Potency (JEG-3)

CC1(C)NC2N(C1=O)c1ccccc1C2(O)CC(C(=O)O)n1cnc2ccccc2c1=O (stereo unspecified)
inactive: Potency (C33A) | Potency (CAOV3) | Potency (CASKI) | Potency (Es-2) | Potency (HeLa) | Potency (Hek293T) | Potency (JEG-3)

CCc1cc2c(=O)c(-c3nc4ccccc4s3)coc2c(CN2CCCCC2)c1O
inactive: Potency (C33A) | Potency (CAOV3) | Potency (CASKI) | Potency (Es-2) | Potency (HeLa) | Potency (Hek293T) | Potency (JEG-3)

CC(=O)N[C@H](Cc1ccc(O)cc1)C(=O)N[C@H](CCCN=C(N)N)C(=O)N[C@H](Cc1ccccc1)C(N)=O (Ac-[dY]-[dR]-[dF]-NH2)
inactive: Potency (C33A) | Potency (CAOV3) | Potency (CASKI) | Potency (Es-2) | Potency (HeLa) | Potency (Hek293T) | Potency (JEG-3)

CC/C=C/CC1=C(CCCCCCCC(=O)O)CCC1=O
inactive: Potency (C33A) | Potency (CAOV3) | Potency (CASKI) | Potency (Es-2) | Potency (HeLa) | Potency (Hek293T) | Potency (JEG-3)

COC(=O)C[C@@H]1C(C(=O)O)=CO[C@@H](O[C@@H]2O[C@H](CO)[C@@H](O)[C@H](O)[C@H]2O)/C1=C\COC(=O)/C=C\c1ccccc1
inactive: Potency (C33A) | Potency (CAOV3) | Potency (CASKI) | Potency (Es-2) | Potency (HeLa) | Potency (Hek293T) | Potency (JEG-3)

CC(C)C(C(=O)N1CCCC1C(=O)O)N(C)C(=O)C(O)Cc1ccccc1 (stereo unspecified) (H-[PhLac]-[NMeV]-Pro-OH; configuration not given here)
inactive: Potency (C33A) | Potency (CAOV3) | Potency (CASKI) | Potency (Es-2) | Potency (HeLa) | Potency (Hek293T) | Potency (JEG-3)

CC(=O)NC(C(=O)OC1CCC(C)(C)C2CC=C3C(=O)OCC3(O)C12C)C(C)C (stereo unspecified)
inactive: Potency (C33A) | Potency (CAOV3) | Potency (CASKI) | Potency (Es-2) | Potency (HeLa) | Potency (Hek293T) | Potency (JEG-3)

C[C@H]1[C@H](C)CC[C@]2(C(=O)O)CC[C@]3(C)C(=CC[C@@H]4[C@@]5(C)C[C@@H](O)[C@H](O)[C@@](C)(CO)[C@@H]5CC[C@]43C)[C@H]12
inactive: Potency (C33A) | Potency (CAOV3) | Potency (CASKI) | Potency (Es-2) | Potency (HeLa) | Potency (Hek293T) | Potency (JEG-3)

OC[C@H]1O[C@@H](Oc2ccc3c(c2)OC[C@H]2c4cc5c(cc4O[C@@H]32)OCO5)[C@H](O)[C@@H](O)[C@@H]1O
inactive: Potency (C33A) | Potency (CAOV3) | Potency (CASKI) | Potency (Es-2) | Potency (HeLa) | Potency (Hek293T) | Potency (JEG-3)

CC(=O)O[C@@H]1C[C@@]23C[C@@]24CC[C@H](OC2OC[C@@H](O)[C@H](O)[C@H]2O)C(C)(C)[C@@H]4CC[C@H]3[C@]2(C)CC3OC4(C[C@@H](C)C3[C@@]12C)OCC1(C)OC14 (stereo partly specified)
inactive: Potency (C33A) | Potency (CAOV3) | Potency (CASKI) | Potency (Es-2) | Potency (HeLa) | Potency (Hek293T) | Potency (JEG-3)

CN1CC[C@@H](NC(=O)Nc2ccc(C#N)cc2)C[C@@H]1c1nc2ccccc2[nH]1
inactive: Potency (C33A) | Potency (CAOV3) | Potency (CASKI) | Potency (Es-2) | Potency (HeLa) | Potency (Hek293T) | Potency (JEG-3)

O=C(c1ccc(NS(=O)(=O)c2cccc3cccnc23)cc1)N1CCN(CC2CC2)CC1
inactive: Potency (C33A) | Potency (CAOV3) | Potency (CASKI) | Potency (Es-2) | Potency (HeLa) | Potency (Hek293T) | Potency (JEG-3)

CC1=C2C=C(CO)C(CO)CCC2(C)CCC1=O (stereo unspecified)
inactive: Potency (C33A) | Potency (CAOV3) | Potency (CASKI) | Potency (Es-2) | Potency (HeLa) | Potency (Hek293T) | Potency (JEG-3)

O=C1[C@H](O[C@@H]2O[C@H](CO)[C@@H](O)[C@H](O)[C@H]2O)Oc2ccccc2N1O
inactive: Potency (C33A) | Potency (CAOV3) | Potency (CASKI) | Potency (Es-2) | Potency (HeLa) | Potency (Hek293T) | Potency (JEG-3)

O=C(O)c1cc(O[C@@H]2O[C@H](CO[C@@H]3OC[C@@H](O)[C@H](O)[C@H]3O)[C@@H](O)[C@H](O)[C@H]2O)c2ccccc2c1O
inactive: Potency (C33A) | Potency (CAOV3) | Potency (CASKI) | Potency (Es-2) | Potency (HeLa) | Potency (Hek293T) | Potency (JEG-3)
